# Source: PubChem
# An excerpt weighted towards active compounds, which were near 2.3% of everything screened.
# CHT inh – inhibitors of human choline transporter CHT; High affinity choline transporter 1 (Homo sapiens), Q9GZV3; CHT-expressing cells, membrane potential dye, choline response; active compounds read low; B-score at 10 µM; actives 0.86% (n = 310,000); AID 488975, 2010;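 active means B-score over 3 SD under the library average, and starting fluorescence ratio not unusually high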;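 further: choline stimulus applied at its EC90 after an EC20 pre-addition; B-score computed on integrated fluorescence ratio after choline addition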
# CHT allo act – CHT positive allosteric modulators, primary screen, cell-based, membrane potential dye, choline EC20. High affinity choline transporter 1 (Homo sapiens), Q9GZV3. CHT-expressing cells; active compounds read high; LV-AA mutant CHT in HEK293 cells. B-score at 10 µM. actives 0.49% (n = 310,000). AID 488977, 2010;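 active means initial fluorescence not abnormally high and integrated response B-score, plate-corrected, over 3 SD above library mean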
# TMEM16A act – TMEM16A chloride channel activators or potentiators, primary screen, cell-based, HTS | HEK293 TMEM16A/YFP-H148Q/I152L, iodide quench fluorescence; active compounds read low | B-score at 10 µM | actives 0.3% (n = 340,000);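 active means fluorescence-ratio B-score plate-corrected deviation score at least 3 library SD below zero, with starting fluorescence score within 5 deviations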;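 further: channel opened by trigger with iodide after compound preincubation; score built on the fluorescence ratio of max minus min over baseline; more negative score means more quench and so TMEM16A activation or potentiation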
# TMEM16A inh – TMEM16A chloride channel inhibitors, primary screen, cell-based, HTS | actives 1.2% (n = 310,000) | AID 588511, 2011 | normalized B-score (activity score, 25-100; higher = stronger inhibition) at 10 µM | HEK293 TMEM16A/YFP iodide influx fluorescence, ionomycin | Anoctamin-1 (Mus musculus), Q8BHY3;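 active means ratio plate-corrected score three or more library SD toward inhibition, starting fluorescence score within five deviations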;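 further: score derived from kinetic fluorescence span divided by baseline fluorescence per well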
# CHT activ conf – CHT activators, confirmation, cell-based, membrane potential dye, duplicate. activation, % at 10 µM. shares compounds with CHT allo act. CHT-expressing cells, membrane potential dye fluorescence (FDSS); % of choline EC20–EC90 response window; HEK293 expressing CHT LV-AA mutant; choline added at its EC20. actives 91% (n = 2,500);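 active means primary screen active, with duplicate mean activation above negative control mean plus 3 SD, cut at about 11% in these data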
# HEK293 MP dye – membrane potential response in parental HEK293 cells, counter-screen for CHT activator project, cell-based, membrane potential dye | ratio readout change at 10 µM, hits read low | AID 623908, 2012 | actives 62% (n = 2,500) | shares compounds with CHT allo act | membrane potential dye fluorescence (FDSS); measured after EC20 choline addition;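 active means duplicate-averaged ratio beyond 3 SD from buffer wells, up or down, though filed actives are nearly all decreases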
# Starred values were filed as active, the others as inactive; i = inactive; / = not tested or not shown.
SMILES,CHT inh,CHT allo act,TMEM16A act,TMEM16A inh,CHT activ conf,HEK293 MP dye
N#Cc1ccc(-c2cn(-c3ccccc3)c3[n+]2CCCS3)cc1,i,10.5*,i,i,62.2*,-64.7*
Cc1ccc(-c2nnc(CCC(=O)N(C)Cc3nccs3)o2)s1,i,i,i,i,/,/
CC1NC(C)(C)Cc2c1ccc1ccccc21 (stereo unspecified),i,i,i,i,/,/
COC(=O)c1ccc(CSc2ccc3nnc(-c4ccccn4)n3n2)o1,i,i,i,i,35.0*,-35.6*
CN(C1CCCCC1)S(=O)(=O)c1ccc2c(c1)c(=O)c(C(=O)NCCCN1CCCC1)cn2C,i,i,i,i,/,/
Clc1ccc(-c2cc(C3CCNCC3)[nH]n2)cc1,i,i,i,i,/,/
COc1cc(/C=N/NC(=O)c2nc3ccccn3c2C)cc(OC)c1O,i,i,i,i,/,/
CCOC(=O)c1sc2ncnc(N3CCN(CC)CC3)c2c1C,i,i,i,i,45.2*,-43*
CC(C)[C@H](NC(=O)N1c2ccccc2NC(=O)[C@@H]1C(C)C)C(=O)N1CCC(C(=O)O)CC1,i,i,i,i,/,/
COc1ccc2occ(C(=O)c3coc4ccc(O)c(CN(C)C)c34)c2c1,i,7.61*,i,i,31.6*,-36.3*
CCCCNC(=O)COC(=O)c1ccc(N(C)C)cc1,i,i,i,i,/,/
O=C(Nc1cc(Cl)ccc1Cl)C1Cc2ccccc2O/C1=N\O (stereo unspecified),i,i,i,i,/,/
Cc1[nH]n(-c2ccccc2)c(=O)c1C(=O)c1ccccc1,i,i,i,i,/,/
CC1CC(C)CN(C(=O)CSCC(=O)Nc2nc(-c3cccs3)cs2)C1 (stereo unspecified),i,i,i,i,/,/
Cn1nnc2c[n+](CC(=O)c3ccc4ccccc4c3)cc(Br)c21,i,10.4*,i,i,58.4*,-93.6*
CCCCNC(=S)Nc1ccc2nc(N3CCN(CC)CC3)cc(C)c2c1,i,i,/,i,/,/
Cc1cc(N2CCOCC2)nc2ccccc12,i,6.46*,i,i,45.4*,-50.9*
CCOC(=O)c1sc2nc(C)nc(NCc3ccc(Cl)cc3)c2c1C,i,i,i,i,/,/
Cc1cc(C)c2c(c1)/C(=N\N=c1\sc3ccccc3n1C)C(=O)N2,i,i,i,i,23.5*,i
CC(=O)c1ccccc1NC(=O)c1ccc2c(c1)NC(=O)C(C)S2 (stereo unspecified),i,i,i,i,/,/
CCN(C(=O)COc1ccc(F)cc1Br)c1c(N)n(Cc2ccccc2)c(=O)[nH]c1=O,/,/,i,/,/,/
O=[N+]([O-])c1ccc2nc(-c3cccnc3)[nH]c2c1,i,i,i,i,52.0*,-53.5*
COCCCNC(=O)CCC(=O)Nc1ccc2nc(N3CCOCC3)cc(C)c2c1,i,7.97*,i,i,37.0*,-52*
CN(C)CCC1CCN(c2cc(C#N)c(C#N)cc2[N+](=O)[O-])CC1,i,7.16*,i,i,57.7*,-63.9*
COC(=O)C1=C(C)N(Cc2ccccc2)C(=NCc2ccc(OC)cc2)N[C@H]1c1cccc(F)c1,i,i,i,i,19.6*,i
CCN(c1ccccc1)S(=O)(=O)c1cccc(C(=O)NCCN2CCOCC2)c1,/,/,i,/,/,/
CCOC(=O)c1cc(-c2ccncc2)nc2c1c(C)nn2C,i,i,i,i,/,/
CCCN(CCC)CCCNC(=S)Nc1ccc2nc(N3CCN(C)CC3)cc(C)c2c1,i,i,i,i,52.0*,-26.7*
CCN1CCN(c2cc(C)c3cc(NC(=S)N4CCN(c5ccc(F)cc5)CC4)ccc3n2)CC1,i,i,i,i,/,/
